The results in this text go back to PubChem BioAssay (EPA / NIEHS).

Test [1] addresses GAL4 Transcription Factor (Internal Marker), GAL4 (gene 855828) (UniProt P04386). The test is described as follows: ATG_GAL4_XSP1: Attagene TRANS-FACTORIAL Multi-Species (XSP1) HepG2 Assay for GAL4 Transcription Factor (Internal Marker) (AID 2283789). In short, it runs like this: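 This background-control endpoint measures GAL4-driven reporter mRNA via RT-PCR and capillary electrophoresis of labelled fragments. Transiently transfected HepG2 cells were treated 24 h, with 3 nM 6-alpha-fluorotestosterone included, and gain-of-signal was fitted against DMSO.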

A short description of test [2]: ATG_M_06_XSP1: Attagene TRANS-FACTORIAL Multi-Species (XSP1) HepG2 Assay for M06 Transcription Factor (Internal Marker) (AID 2283790). The gist of the method: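 This background-control readout tracks M06 reporter mRNA, measured by RT-PCR and capillary electrophoresis. HepG2 cells transiently carrying the GAL4-UAS reporter panel were dosed for 24 h with 3 nM 6-alpha-fluorotestosterone added for partial AR stimulation; increases were scored relative to DMSO.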

A short description of test [3]: ATG_M_61_XSP1: Attagene TRANS-FACTORIAL Multi-Species (XSP1) HepG2 Assay for M61 Transcription Factor (Internal Marker) (AID 2283797). The gist of the method:
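Background-control readout: reporter transcripts measured by RT-PCR and capillary electrophoresis 24 h after dosing transiently transfected HepG2 multi-reporter cells, with 3 nM 6-alpha-fluorotestosterone present. Fitted in the positive direction relative to DMSO.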

Test [4] is described as follows: ATG_M_32_XSP1: Attagene TRANS-FACTORIAL Multi-Species (XSP1) HepG2 Assay for M32 Transcription Factor (Internal Marker) (AID 2283799). In short, it runs like this: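 Reporter transcripts from the M32 internal-control unit measured by RT-PCR, FAM labelling, HpaI digestion and capillary electrophoresis after 24 h compound exposure of transfected HepG2, 3 nM 6-alpha-fluorotestosterone included; DMSO baseline, positive-direction fit.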

The target in test [5] is Peroxisome proliferator-activated receptor gamma (Homo sapiens) (UniProt P37231). The test is described as follows: ATG_hPPARg_XSP1: Attagene TRANS-FACTORIAL Multi-Species (XSP1) HepG2 Assay for human Peroxisome Proliferator-activated Receptor gamma (PPARg) (AID 2283800). The gist of the method:
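Reporter mRNA induction, measured by RT-PCR with capillary electrophoresis 24 h after dosing, scored as gain over DMSO. Transfected HepG2 cells express exogenous NR-Gal4 chimeras driving GAL4-UAS reporters; medium includes 3 nM 6-alpha-fluorotestosterone.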

Test [6] relates to zebrafish Peroxisome Proliferator-activated Receptor gamma (PPARg), gene 557037. The test is described as follows: ATG_zfPPARg_XSP1: Attagene TRANS-FACTORIAL Multi-Species (XSP1) HepG2 Assay for zebrafish Peroxisome Proliferator-activated Receptor gamma (PPARg) (AID 2283801). In short, it runs like this:
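Trans-activation readout of chimeric zebrafish PPARg–GAL4 in transiently transfected human HepG2 cells, 24 h chemical exposure (medium includes 3 nM 6-alpha-fluorotestosterone). Reporter transcripts measured by RT-PCR and capillary electrophoresis, fitted as gain over DMSO.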

The target of test [7] is mouse Peroxisome Proliferator-activated Receptor gamma (PPARg), Pparg (gene 19016) (UniProt P37238). The test is described as follows: ATG_mPPARg_XSP1: Attagene TRANS-FACTORIAL Multi-Species (XSP1) HepG2 Assay for mouse Peroxisome Proliferator-activated Receptor gamma (PPARg) (AID 2283802). The protocol: ATG_XSP1_multi-species_TRANS is a cell-based, multiplexed assay created by modifying the existing Attagene TRANS-FACTORIAL system to include a panel of nuclear receptors from some or all the following species: human (Homo sapiens), mouse (Mus musculus), frog (Xenopus laevis), zebrafish (Danio rerio), chicken (Gallus gallus), and turtle (Chrysemys picta). The ECOTOX-FACTORIAL format uses HepG2, a human liver cell line, with measurements taken at 24 hours after chemical dosing in a 24-well plate. Xsp1 included 3 nM 6-alpha-fluorotestosterone to partially stimulate the androgen receptor.ATG_mPPARg_XSP1 is one of 29 assay components measured or calculated from the ATG_XSP1_multi-species_TRANS assay. It is designed to make measurements of mRNA induction, a form of inducible reporter, as detected with fluorescence intensity signals by Reverse transcription polymerase chain reaction (RT-PCR) and Capillary electrophoresis technology.The assay endpoint ATG_mPPARg_XSP1 was analyzed in the positive analysis fitting direction relative to DMSO as the negative control and baseline of activity. Using a type of inducible reporter, measures of mRNA for gain-of-signal activity can be used to understand the reporter gene at the transcription factor-level as they relate to the gene PPARg. Furthermore, this assay endpoint can be referred to as a primary readout, because this assay has produced multiple assay endpoints where this one serves a reporter gene function. To generalize the intended target to other relatable targets, this assay endpoint is annotated to the nuclear receptor intended target family, where the subfamily is non-steroidal.
Sequence of mouse Peroxisome Proliferator-activated Receptor gamma (PPARg), Pparg (gene 19016) (P37238 whole entry, looked up): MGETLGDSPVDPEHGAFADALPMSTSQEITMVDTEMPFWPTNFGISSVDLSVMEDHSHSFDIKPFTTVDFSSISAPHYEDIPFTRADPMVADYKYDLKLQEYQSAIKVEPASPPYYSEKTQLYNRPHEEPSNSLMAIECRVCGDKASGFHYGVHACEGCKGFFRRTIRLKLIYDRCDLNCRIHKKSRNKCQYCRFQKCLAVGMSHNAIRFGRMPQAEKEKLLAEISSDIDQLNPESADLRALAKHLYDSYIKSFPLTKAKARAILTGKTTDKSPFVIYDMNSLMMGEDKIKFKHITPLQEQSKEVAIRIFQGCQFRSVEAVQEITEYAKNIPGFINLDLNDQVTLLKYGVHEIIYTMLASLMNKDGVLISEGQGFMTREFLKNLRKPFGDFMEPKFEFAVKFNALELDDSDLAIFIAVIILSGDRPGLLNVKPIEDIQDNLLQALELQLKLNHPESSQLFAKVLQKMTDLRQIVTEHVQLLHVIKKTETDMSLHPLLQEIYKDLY
Human liver HepG2 cells are transiently transfected with multiple reporter transcription units (MRTUs) in 6-well plates using FuGene 6 reagent (Roche; 3 ml FuGene/1 mg DNA). The MRTU constructs are regulated by a cis-regulating element (promoter). […] A major difference between the CIS and TRANS system is that in CIS activities of endogenous TFs are measured, whereas the TRANS assay evaluates changes in activities of exogenous, chimeric NR-Gal4 proteins. […] At the end of 24 hour incubation, total RNA was isolated using TriZol reagent (Invitrogen). The isolated RNA is then reverse-transcribed using oligo(dT) primer and Mo-MLV reverse transcriptase (Invitrogen) with DNAse I (Ambion) treatment for 30 min. The one-tenth of the produced cDNA was amplified by PCR using Taq DNA polymerase (Invitrogen) and two reporter sequence-specific primers. The PCR products were fluorescently labeled by primer extension with 6-arboxyfluorescein (6-FAM) 5'-labeled reporter sequence-specific primer (2 min at 95 C, 20 s at 68 C and 10 min at 72 C) and these products were digested with 5U of HpaI (New England Biolabs) for 2h at 37 C. The fragments were purified using Qiaquick PCR columns (Qiagen), analyzed on an ABI 3130xL genetic analyzer (Applied Biosystems) with peak positions identified by using a set of X-rhodamine (ROX)-labeled MapMarker1000 molecular weight standards (BioVentures). The raw capillary electrophoresis data was processed using Attagraph software (Attagene).

The target of test [8] is Nuclear receptor subfamily 1 group I member 2 (Mus musculus) (UniProt O54915). The experiment in a line: ATG_mPXR_XSP1: Attagene TRANS-FACTORIAL Multi-Species (XSP1) HepG2 Assay for mouse Pregnane X Receptor (PXR) (AID 2283803). In short, it runs like this:
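Transiently transfected HepG2 cells expressing a receptor-Gal4 chimera drive a GAL4-UAS reporter; 3 nM 6-alpha-fluorotestosterone included. Reporter mRNA read 24 h post-dose by RT-PCR and capillary electrophoresis; gain of signal relative to DMSO.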

For test [9], the target named is frog Thyroid hormone Receptor alpha (TRa), thra-a (gene 397942) (UniProt P15204). The experiment in a line: ATG_frTRa_XSP1: Attagene TRANS-FACTORIAL Multi-Species (XSP1) HepG2 Assay for frog Thyroid hormone Receptor alpha (TRa) (AID 2283804). In short, it runs like this:
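Reporter transcript induction, measured by RT-PCR with 6-FAM labelling and capillary electrophoresis, 24 hr after dosing transiently transfected HepG2 cells expressing a frog TRa-GAL4 fusion; medium contained 3 nM 6-alpha-fluorotestosterone; increase over DMSO scored.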

Test [10] can be described thus: ATG_M_19_XSP1: Attagene TRANS-FACTORIAL Multi-Species (XSP1) HepG2 Assay for M19 Transcription Factor (Internal Marker) (AID 2283798). The gist of the method:
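Readout is reporter mRNA induction quantified via RT-PCR, 6-FAM labeling, HpaI digestion and capillary electrophoresis, fitted in the positive direction versus DMSO baseline. Transfected HepG2 cells exposed 24 h, medium including 3 nM 6-alpha-fluorotestosterone.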

SMILES strings stand for the structures. Results filed as inconclusive are left out. Active and inactive are the calls of the source. The calls were made as follows: active = hit-call score of the fitted dose curve at least 0.9, where 1 is the maximum; inconclusive = response in the unintended direction; inactive = score below 0.9.

Sequence of Nuclear receptor subfamily 1 group I member 2 (Mus musculus) (O54915 whole entry, looked up, the tested form may be a part): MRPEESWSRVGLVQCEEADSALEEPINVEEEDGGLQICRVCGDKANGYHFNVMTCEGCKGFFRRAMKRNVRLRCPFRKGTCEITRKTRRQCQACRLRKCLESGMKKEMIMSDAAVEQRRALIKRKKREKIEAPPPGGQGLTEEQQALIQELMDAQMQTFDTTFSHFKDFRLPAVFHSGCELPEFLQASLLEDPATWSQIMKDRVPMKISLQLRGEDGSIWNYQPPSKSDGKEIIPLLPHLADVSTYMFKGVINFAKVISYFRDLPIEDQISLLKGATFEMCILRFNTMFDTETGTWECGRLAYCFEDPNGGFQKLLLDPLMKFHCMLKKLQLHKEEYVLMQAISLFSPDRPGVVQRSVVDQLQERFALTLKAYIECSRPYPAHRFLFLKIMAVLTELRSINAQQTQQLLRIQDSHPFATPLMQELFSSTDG
Sequence of frog Thyroid hormone Receptor alpha (TRa), thra-a (gene 397942) (P15204 whole entry, looked up, the tested form may be a part): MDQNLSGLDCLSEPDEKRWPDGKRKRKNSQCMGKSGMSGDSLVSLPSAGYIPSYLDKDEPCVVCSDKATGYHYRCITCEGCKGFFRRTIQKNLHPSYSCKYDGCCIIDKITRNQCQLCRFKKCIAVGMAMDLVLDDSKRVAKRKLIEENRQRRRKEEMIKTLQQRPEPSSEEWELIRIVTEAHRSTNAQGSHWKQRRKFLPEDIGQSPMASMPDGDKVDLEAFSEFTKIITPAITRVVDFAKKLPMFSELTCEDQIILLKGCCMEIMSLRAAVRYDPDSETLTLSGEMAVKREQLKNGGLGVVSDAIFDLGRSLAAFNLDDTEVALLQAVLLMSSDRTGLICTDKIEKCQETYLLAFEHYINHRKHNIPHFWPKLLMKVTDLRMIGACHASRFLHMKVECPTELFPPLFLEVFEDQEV
Sequence of GAL4 Transcription Factor (Internal Marker), GAL4 (gene 855828) (P04386 whole entry, looked up, the tested form may be a part): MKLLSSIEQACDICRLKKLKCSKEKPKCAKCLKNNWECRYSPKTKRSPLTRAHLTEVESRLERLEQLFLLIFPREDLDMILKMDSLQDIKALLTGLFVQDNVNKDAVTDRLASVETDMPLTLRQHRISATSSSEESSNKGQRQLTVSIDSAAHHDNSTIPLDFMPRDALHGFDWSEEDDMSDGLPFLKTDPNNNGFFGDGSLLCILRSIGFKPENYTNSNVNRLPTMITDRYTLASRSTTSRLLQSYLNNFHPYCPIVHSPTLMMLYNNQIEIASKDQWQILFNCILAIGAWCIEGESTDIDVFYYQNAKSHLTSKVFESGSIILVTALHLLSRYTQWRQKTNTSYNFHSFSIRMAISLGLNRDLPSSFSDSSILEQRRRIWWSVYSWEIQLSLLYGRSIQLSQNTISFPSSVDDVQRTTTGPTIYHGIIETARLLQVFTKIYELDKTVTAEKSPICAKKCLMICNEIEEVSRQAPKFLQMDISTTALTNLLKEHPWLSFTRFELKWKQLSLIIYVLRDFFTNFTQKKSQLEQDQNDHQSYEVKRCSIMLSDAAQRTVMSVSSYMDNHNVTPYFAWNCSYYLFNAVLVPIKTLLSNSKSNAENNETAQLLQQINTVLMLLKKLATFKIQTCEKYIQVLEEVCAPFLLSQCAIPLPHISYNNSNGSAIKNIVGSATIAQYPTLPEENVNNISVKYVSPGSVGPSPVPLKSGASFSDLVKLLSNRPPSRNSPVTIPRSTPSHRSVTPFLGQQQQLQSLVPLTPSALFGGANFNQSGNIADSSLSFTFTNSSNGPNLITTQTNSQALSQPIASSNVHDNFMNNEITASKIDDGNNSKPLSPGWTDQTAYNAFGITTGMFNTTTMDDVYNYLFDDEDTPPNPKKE
Sequence of Peroxisome proliferator-activated receptor gamma (Homo sapiens) (P37231 whole entry, looked up, the tested form may be a part): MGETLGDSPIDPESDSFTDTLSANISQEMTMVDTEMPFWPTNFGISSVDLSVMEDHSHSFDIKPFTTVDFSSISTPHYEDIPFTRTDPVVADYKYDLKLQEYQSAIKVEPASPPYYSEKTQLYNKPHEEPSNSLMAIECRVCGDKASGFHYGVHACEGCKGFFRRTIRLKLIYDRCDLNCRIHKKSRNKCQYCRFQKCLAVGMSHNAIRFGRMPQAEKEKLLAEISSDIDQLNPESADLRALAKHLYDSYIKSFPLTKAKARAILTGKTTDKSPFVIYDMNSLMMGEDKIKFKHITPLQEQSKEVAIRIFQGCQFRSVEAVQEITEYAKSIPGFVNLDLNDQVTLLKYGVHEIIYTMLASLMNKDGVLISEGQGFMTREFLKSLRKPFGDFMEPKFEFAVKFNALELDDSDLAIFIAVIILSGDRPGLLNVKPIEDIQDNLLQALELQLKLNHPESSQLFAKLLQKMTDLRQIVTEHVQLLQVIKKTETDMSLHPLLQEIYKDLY

For the molecule `COP(=S)(OC)Oc1ccc(SC)c(C)c1`, the molecule was classed as inactive in [1], in test [2], in test [3], in test [4] and in [6]. Moreover, the AC50 in test [5] was 22.5 µM (active); in test [7] it was 41.5 µM (active); in test [8], 8.91 µM (active).
For `CC1(C)C(C=C(Cl)Cl)C1C(=O)OC(C#N)c1ccc(F)c(Oc2ccccc2)c1` (configuration not stated), the molecule was called inactive in test [2], in [3], in [6] and in test [9]. For the same molecule, the AC50 in test [5] was 11.1 µM (active); in test [7], 9.66 µM (active); in test [8] it was 0.436 µM (active).
Turning to `CCOCN(C(=O)CCl)c1c(C)cccc1CC`, the outcome in test [1] and in test [10] was inactive. Moreover, the half-maximal activity concentration (AC50) in test [5] is 0.727 µM (active); in test [7] it was 1.89 µM (active); in test [8], 4 µM (active).
Turning to `O=S(=O)(O)C(F)(F)C(F)(F)C(F)(F)C(F)(F)C(F)(F)C(F)(F)C(F)(F)C(F)(F)F`, the outcome in [10] and in [4] was inactive. Moreover, the AC50 in test [7] was 73.1 µM (active); in test [8], 57.9 µM (active).
On to `Oc1cc(Cl)ccc1Oc1ccc(Cl)cc1Cl`, for which the molecule was classed as inactive in test [1], in test [2], in [3], in test [4], in test [6] and in test [9]. Further, the concentration at half-maximal activity (AC50) is 9.39 µM (active) in [5], 11.1 µM (active) in test [7] and 14.4 µM (active) in [8].
`Oc1ccc(Cl)cc1Cc1ccccc1`: the molecule was called inactive in [2], in [3], in test [6], in [8] and in test [9]. Further, the AC50 in test [7] was 10.1 µM (active).
As for `CCCN(CCOc1c(Cl)cc(Cl)cc1Cl)C(=O)n1ccnc1`, the call in test [10], in test [4] and in test [6] was inactive. The results for the AC50 in test [5], in test [7] and in test [8] were 33.4 µM (active), 15.8 µM (active) and 0.11 µM (active), respectively.
Regarding `O=S1OCC2C(CO1)C1(Cl)C(Cl)=C(Cl)C2(Cl)C1(Cl)Cl` (configuration not stated), the outcome in [2], in test [3], in [10], in test [5] and in test [7] was inactive. In addition, the AC50 in test [8] is 0.512 µM (active).
On to `CCCN(CCC)c1c([N+](=O)[O-])cc(C(F)(F)F)cc1[N+](=O)[O-]`, for which the molecule was called inactive in [2], in [3] and in test [6]. Besides, the AC50 in [5] was 27.1 µM (active); in test [7], 35.1 µM (active); in [8], 2.85 µM (active).
